High-throughput results (PubChem BioAssay)
HBB splicing = modulators of hemoglobin beta chain splicing; HBB splicing reporter cell assay, activation; EGFP reporter with mutant IVS2-654 intron; response scale: normalised to 500 nM splice-correcting PNA; Potency, µM (series often up to 46.1 µM), for the others: at the top dose activation, hits mostly activators; AID 925; hit rate 0.06% among 65,000; note: potency is the fitted concentration of half-maximal effect; 0% is about no effect
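Compounds were applied for 2 days to HeLa EGFP-654 cells, 500/well in Optimem with 2% FCS. The reporter's EGFP is disrupted by mis-splicing of beta-globin intron IVS2-654. Readout: summed well GFP fluorescence from 488 nm laser scanning; reference was 500 nM antisense […] 654 PNA.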
Tau fil binding = binders of human tau filaments | P10636 | recombinant tau filaments, thioflavin S fluorescence, 15 h; filaments grown with octadecylsulfate alongside compound | Potency, µM (titrated, usually from 57.1 µM), for the others: at the top dose activity change, negative = inhibition | hit rate 2% among 71,000 | AID 596;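 note: potency is the fitted concentration of half-maximal effect; % is set by controls: 0 for no effect and ±100 for the full control effect; actives lower thioflavin S fluorescence by blocking filaments or displacing dye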
Target sequence (P10636 whole entry, looked up): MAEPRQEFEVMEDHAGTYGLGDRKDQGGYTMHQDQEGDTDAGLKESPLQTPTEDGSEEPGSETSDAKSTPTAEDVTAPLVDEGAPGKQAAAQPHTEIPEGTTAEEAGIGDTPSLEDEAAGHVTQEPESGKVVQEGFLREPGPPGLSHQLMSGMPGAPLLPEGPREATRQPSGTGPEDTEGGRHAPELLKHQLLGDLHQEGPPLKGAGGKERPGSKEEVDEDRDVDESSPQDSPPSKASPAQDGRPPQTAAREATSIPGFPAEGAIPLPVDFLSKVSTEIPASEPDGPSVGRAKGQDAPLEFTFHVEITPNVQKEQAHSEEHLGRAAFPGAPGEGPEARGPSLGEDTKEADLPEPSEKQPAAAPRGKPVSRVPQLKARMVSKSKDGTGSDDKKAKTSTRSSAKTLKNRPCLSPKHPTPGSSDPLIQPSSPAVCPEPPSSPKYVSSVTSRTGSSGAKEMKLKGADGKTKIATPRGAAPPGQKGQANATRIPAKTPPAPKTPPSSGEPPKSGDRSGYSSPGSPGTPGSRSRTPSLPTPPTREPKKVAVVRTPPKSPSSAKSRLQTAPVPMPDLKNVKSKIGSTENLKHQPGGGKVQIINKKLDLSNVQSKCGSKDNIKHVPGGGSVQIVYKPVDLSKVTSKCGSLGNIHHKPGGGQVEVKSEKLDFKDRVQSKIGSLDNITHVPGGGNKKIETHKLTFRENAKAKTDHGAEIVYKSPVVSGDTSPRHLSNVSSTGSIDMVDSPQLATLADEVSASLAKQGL
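Recombinant tau protein (human, 1 uM final) plus 30 uM ODS in HEPES pH 7.4 with NaCl, DTT and thioflavine S. Compound present from the start; fluorescence at 510 nm after 15 h, 37 C.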
Hsp90 Hop PPI = changes Hsp90-Hop TPR2A binding signal, up or down. hit rate 0.44% among 71,000. Potency, µM (top dose mostly 57 µM), for the others: top-dose activity change, negative = inhibition. AlphaScreen TPR2A-His6 binding biotin-Hsp90 C-terminal peptide; active = well fitted curve in either direction with a large enough effect; inconclusive = small, poorly fitted or top-dose-only effect, or another doubt; note: potency is the fitted concentration of half-maximal effect; % is set by controls: 0 for no effect and ±100 for the full control effect
UbGFP stabilizer = ubiquitin-GFP accumulation via proteasome inhibition; AID 526; 67,000 tested, under 10 active; Potency, µM (top dose mostly 45.9 µM), for inactives: at the top dose activation (GFP accumulation), most hits filed as activators; Ubiquitin-GFP reporter cells, proteasome inhibition, GFP fluorescence; response scale: untreated = 0%, 10 µM MG-132 = 100%; active = well fitted activation curve with a large enough effect, not every such curve was filed as active; inconclusive = small, poorly fitted or top-dose-only effect, or another doubt; inactive = no such curve, though single readings can be large or run the other way; note: potency is the fitted concentration of half-maximal effect
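U2OS Ub(G76V)-GFP reporter; O/N plating, 0.5% FBS; cpd 46 uM–2.9 nM, 4 h, 37 °C; GFP+ cell count, 488/515 nm; norm. to basal vs 10 uM MG-132; CRC fit.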
GFP derepression = epigenetic GFP locus derepression in mouse cells; mouse C127i GFP locus derepression, cytometry, 30 h; Potency, µM (highest dose often 46.1 µM), without a hit: top-dose GFP derepression (activation); hit rate 0.09% among 68,000; AID 597; note: % of control where 0% means no effect
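Derepression screen: silenced CMV-GFP reporter in murine C127i cells, 30 h compound incubation at 37 C, washed cells imaged by laser-scanning cytometer to enumerate GFP-expressing objects of 20 to 120 um.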
ERK AVP inh = inhibitors of vasopressin-stimulated ERK signaling pathway; AID 995; hit rate 0.99% among 72,000; HEK293-V1b, vasopressin-stimulated pERK AlphaScreen; Potency, µM (highest dose often 57.5 µM), inactives show at the highest dose activity, negative = inhibition, actives largely listed as inhibitors; note: potency is the fitted concentration of half-maximal effect; % is set by controls: 0 for no effect and ±100 for the full control effect; nearly all actives have a fitted effect of over 55% in size
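HEK293 cells stably expressing V1b receptor, preincubated 30 min at 37 °C with compound, then stimulated 5 min with 25 nM vasopressin. Phospho-ERK by AlphaScreen SureFire after 5 h RT; normalized to DMSO and vasopressin; AC50 by Hill fit.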
* = called active by the depositor; [ ] = dose if it differs, or a comment. An excerpt weighted towards active compounds, which were near 3% of everything screened. Unless noted, calls come from the whole dose curve; as a rule, active = well fitted curve in the direction sought with a large enough effect; inconclusive = small, poorly fitted or top-dose-only effect, or another doubt; inactive = no such curve, though single readings can be large; an effect the other way counts as inactive or inconclusive.

O=C(Nc1ccc2c(c1)OCO2)c1ccc(CN2CCOCC2)cc1 was read as HBB splicing -1%, Tau fil binding 16µM*, Hsp90 Hop PPI -22%, UbGFP stabilizer 10%, GFP derepression -2% and ERK AVP inh inconclusive.
O=c1c(CCc2ccccc2)nc2cnc(N3CCNCC3)nc2n1CCc1ccccc1 was read as HBB splicing -2%, Tau fil binding 32%, Hsp90 Hop PPI 4%, UbGFP stabilizer 4%, GFP derepression 0%[9.22 µM] and ERK AVP inh inconclusive.
Screening O=C(c1cc2nc(-c3ccccc3)cc(C(F)(F)F)n2n1)N1CCCC1 returned HBB splicing 1%, Tau fil binding -9%, Hsp90 Hop PPI 0%, UbGFP stabilizer -3%, GFP derepression 0% and ERK AVP inh 0%.
For CC(=O)O[C@@H]1CC[C@]2(C)C(=C[C@@H]([C@@H]3C=C4C[C@@H](OC(C)=O)CC[C@]4(C)C4=C3[C@H]3C[C@@H]5O[C@@]6(CC[C@H](C)CO6)[C@@H](C)[C@@H]5[C@@]3(C)CC4)C3=C2CC[C@@]2(C)[C@H]4[C@@H](C)[C@]5(CC[C@H](C)CO5)O[C@@H]4C[C@H]32)C1 the results were HBB splicing -1%[9.22 µM], Tau fil binding 6%[11.4 µM], Hsp90 Hop PPI -6%[11 µM], UbGFP stabilizer 0%[9.17 µM], GFP derepression -2%[9.22 µM] and ERK AVP inh 16%[11.5 µM].
`COc1cccc(CNc2ccc(N3CCCCC3)cc2)c1OC` gave HBB splicing -1%, Tau fil binding 7.9µM*, Hsp90 Hop PPI inconclusive, UbGFP stabilizer -3%, GFP derepression -3% and ERK AVP inh 20µM*.
CN1CCN(CC(=O)N2c3ccccc3Sc3cc4ccccc4cc32)CC1 was read as HBB splicing 0%[9.22 µM], Tau fil binding -3%[11.4 µM], Hsp90 Hop PPI -8%[11 µM], UbGFP stabilizer -3%[9.17 µM], GFP derepression -3%[9.22 µM] and ERK AVP inh 1%[11.5 µM].
`CCSc1nc(-c2ccc(OC)cc2)ccc1C#N` gave Tau fil binding 13%, Hsp90 Hop PPI 25µM*, UbGFP stabilizer -5%, GFP derepression 2% and ERK AVP inh 1%.
Screening CN(C)CCCN1c2ccccc2Sc2ccccc21 returned HBB splicing -1%[20.6 µM], Tau fil binding 10µM*, Hsp90 Hop PPI -8%[26 µM], UbGFP stabilizer 5%[20.5 µM], GFP derepression -2%[20.6 µM] and ERK AVP inh -8%.
For COc1ccc(C)cc1NC(=O)C1CCCN1S(=O)(=O)c1ccc2c(c1)CCC(=O)N2 (stereo unspecified) the results were HBB splicing -1%, Tau fil binding 25µM*, Hsp90 Hop PPI -24%, UbGFP stabilizer 0%, GFP derepression 2% and ERK AVP inh inconclusive.
Screening C=C1C[C@@]23C[C@]1(O)CC[C@@H]2[C@]12C=C[C@@H](O)[C@@](C)(C(=O)O1)[C@@H]2[C@@H]3C(=O)O returned Tau fil binding inconclusive, Hsp90 Hop PPI -7%, UbGFP stabilizer 1% and GFP derepression -5%[9.22 µM].
Screening CCC1=C(C[C@H]2NCCc3ccccc32)C[C@@H]2c3cc(OC)c(OC)cc3CCN2C1 returned HBB splicing 5%[9.22 µM], Tau fil binding 0%[11.4 µM], Hsp90 Hop PPI -3%[11 µM], UbGFP stabilizer -4%[9.17 µM], GFP derepression 2%[9.22 µM] and ERK AVP inh 1%[11.5 µM].
For Cc1ccc(-c2cc(C(F)F)nc(N3CCC(C)CC3)n2)cc1 the results were HBB splicing 1%, Tau fil binding -1%, Hsp90 Hop PPI 25µM*, UbGFP stabilizer 2%, GFP derepression -1% and ERK AVP inh 27%.
CC1(C)N=C(N)N=C(N)N1c1cccc(CSc2ccccc2)c1 was read as HBB splicing -1%[9.22 µM], Tau fil binding 4%[11.4 µM], Hsp90 Hop PPI 0%[11 µM], UbGFP stabilizer -8%[9.17 µM], GFP derepression 9%[9.22 µM] and ERK AVP inh -1%[11.5 µM].
`O=C(O)CCCN1CCCCC1` gave HBB splicing 2%[9.22 µM], Tau fil binding 11%[11.4 µM], Hsp90 Hop PPI 0%[11 µM], UbGFP stabilizer -3%[9.17 µM], GFP derepression -2%[9.22 µM] and ERK AVP inh 4%[11.5 µM].
`Nc1ccc(O)c([N+](=O)[O-])c1` gave HBB splicing -2%, Tau fil binding inconclusive, Hsp90 Hop PPI -2% and ERK AVP inh 18%.
For Nc1nn(S(=O)(=O)c2cccc3nsnc23)cc1-c1ccc(Br)cc1 the results were HBB splicing 0%, Tau fil binding 16µM*, Hsp90 Hop PPI inconclusive, UbGFP stabilizer -7%, GFP derepression 0% and ERK AVP inh inconclusive.
